# From PubChem
# D2 PAM-1: positive allosteric modulators of human D2 dopamine receptor; AID 485347; HEK293 T-REx D2, calcium flux, EC20 dopamine potentiation; potentiation, % at 10 µM; P14416; 340,000 compounds, 0.34% hits;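 active means potentiation over 3 SD above the plate norm, cut at about 30% in these data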; further: 0% is about no effect
# Target sequence (P14416 whole entry, looked up): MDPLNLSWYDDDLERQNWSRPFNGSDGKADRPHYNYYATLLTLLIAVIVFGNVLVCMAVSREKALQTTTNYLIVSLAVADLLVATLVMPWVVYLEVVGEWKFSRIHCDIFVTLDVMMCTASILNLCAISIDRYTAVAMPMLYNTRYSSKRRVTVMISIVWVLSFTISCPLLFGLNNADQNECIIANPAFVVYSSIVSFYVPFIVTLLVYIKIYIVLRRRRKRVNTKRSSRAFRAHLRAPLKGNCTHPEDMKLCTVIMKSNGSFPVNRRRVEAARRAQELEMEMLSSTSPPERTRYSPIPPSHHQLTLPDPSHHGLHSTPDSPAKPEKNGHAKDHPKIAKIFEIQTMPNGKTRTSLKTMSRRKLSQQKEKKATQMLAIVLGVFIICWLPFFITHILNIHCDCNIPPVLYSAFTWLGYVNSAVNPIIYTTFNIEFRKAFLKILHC
#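 Tetracycline-induced HEK293 T-REx cells force-coupled to calcium signalling expressed D2; compounds were pin-added after a 10 s baseline, read kinetically 180 s, then an EC20 dopamine challenge followed with a further 180 s calcium read.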
# D2 PAM-2: positive allosteric modulators of human D2 dopamine receptor. P14416. DiscoveRx D2 beta-arrestin cells, luminescence, 90 min; 100% = 57 uM dopamine signal. potentiation, % (concentration not given with the values). 360,000 compounds, 0.23% hits. AID 624464; in the data active means potentiation above about 50%; inconclusive means mostly about 30% to 49%
#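 PathHunter beta-arrestin assay in DiscoveRx D2 cells. Compounds were added with an EC20 of dopamine (50 nM final) for 90 min at 37 deg C. Luminescence was read 1 h after detection reagent, with 57 uM dopamine as the EC100 control.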
# D2 ag-1: activates the human D2 dopamine receptor | HEK293 T-REx D2 cells, calcium flux agonist mode | activation, % at 2 µM | 340,000 compounds, 0.53% hits | AID 485358;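 active means activation over 3 SD above normal in the single-dose calcium agonist read, cut at about 30% in these data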; further: 0% is about no effect
#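 In this primary screen, compounds producing a positive calcium signal within 180 s of addition to tetracycline-induced, force-coupled HEK293 Trex D2 cells are flagged; cells are dye-loaded with a no-wash calcium kit beforehand.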
# D2 ag-2: agonists of human D2 dopamine receptor (beta-arrestin) | activation, % (test concentration not listed) | P14416 | 360,000 compounds, 0.084% hits | DiscoveRx PathHunter D2 beta-arrestin, luminescence, 90 min; 100% = 57 uM dopamine signal; in the data active means activation above about 40%; inconclusive means between about 15% and that limit
#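 DiscoveRx PathHunter D2 beta-arrestin cells (2,100/well) attached overnight, then compound-stimulated 90 min at 37 C in HBSS/10 mM HEPES/0.1% Tween-20 buffer; beta-galactosidase complementation read by luminescence after 1 h at ambient temperature. Dopamine 57 uM final (EC100) as control.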
# D2 antagonist: antagonizes the human D2 dopamine receptor. P14416. HEK293 TREx D2 cells, calcium flux, dopamine EC80. inhibition, % at 10 µM. 340,000 compounds, 2% hits; in the data active means inhibition above about 30%; inactive means below that, where a call was filed; further: 0% is about no effect
#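 Overnight-induced (tetracycline, 30 C) HEK293 T-REx cells carrying force-coupled D2 receive a no-wash calcium dye, then compound, then EC80 dopamine at 180 s; signals are read kinetically throughout.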
# D3 arrestin ag: activates human D3 dopamine receptor beta-arrestin recruitment; Potency, µM (doses to about 76.9 µM), for the others: top-dose activation, most hits filed as activators; shares compounds with D2 ag-1; 2,300 compounds, 4% hits; DiscoveRx D3 beta-arrestin cells, luminescence, 90 min;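 further: potency means the concentration at half of the fitted maximal effect; 100% = dopamine control response; nearly all actives have a fitted effect of over 70% in size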
# D2 ag-3: D2 receptor agonism, beta-arrestin counterscreen; shares compounds with D2 ag-1; DiscoveRx PathHunter D2 beta-arrestin, luminescence, 90 min; response scale: percent relative to full dopamine signal; Potency, µM (top dose mostly 76.9 µM), inactives show top-dose activation, usual class: activators; 2,300 compounds, 5.9% hits; AID 720507; further: potency means the concentration at half of the fitted maximal effect; % of control where 0% means no effect; nearly all actives have a fitted effect of over 70% in size
# * = called active by the depositor; ? = inconclusive; . = not tested or not shown. Shown are actives, neighbours in structure and some others; about 2.4% of the full set was active somewhere. Unless noted, the call rests on the fitted dose curve; in most records, active means well fitted activation curve with a large enough effect; inconclusive means small, poorly fitted or top-dose-only effect; inactive means flat fitted curve, though single readings scatter.
SMILES,D2 PAM-1,D2 PAM-2,D2 ag-1,D2 ag-2,D2 antagonist,D3 arrestin ag,D2 ag-3
O=C(NCCCN1CCN(c2ccccc2)CC1)Nc1ccccc1C(F)(F)F,-19.6,-8.3,78.1*,?,74.6*,?,20.8%
CCCOc1ccc(C2C(=O)N(C3CCCCCC3)CC(=O)N2CCC)cc1OC (centres undefined),-14.8,.,0.8,.,.,.,.
Cc1ccc(S(=O)(=O)Nc2ccc(Cl)cn2)cc1C,-0.8,-2.8,.,2.0,.,.,.
Cc1cc(C)cc(-n2c(C)nc3cc(C(=O)NCc4ccccc4Cl)ccc32)c1,9.4,.,0.3,.,.,.,.
CCOC(=O)N1CCC(NC(=O)c2ccccc2C(=O)O)CC1,-1.1,0.3,0.4,-1.4,-5.9,.,.
Cc1cccc(NC(=O)[C@@H]2CCCN2C2=NS(=O)(=O)c3ccccc32)c1C,6.0,-4.4,0.0,1.7,-7.5,.,.
CC1=Nc2ccccc2/C1=C/c1sc(=N)n(-c2nccs2)c1O,-4.3,-26.6,9.6,-2.6,-12.3,-15.7%,-9.8%
C/C(Cc1ccccc1)=N\NC(=O)CNC(=O)COc1ccccc1,-0.5,1.4,0.5,0.1,24.8,.,.
CCOC(=O)C1(C(F)(F)F)N=C(C(F)(F)F)Nc2cc(C)c(C)cc21 (centres undefined),-16.2,0.5,28.6,-0.8,-8.7,5.5%,-6.0%
COC(=O)[C@@H](CC(C)C)NS(=O)(=O)N(Cc1ccccc1)[C@@H](CC(C)C)C(=O)OC,-2.8,-4.0,-0.6,-3.0,2.0,-15.2%,-2.5%
O=C(c1ccccc1Cl)n1nc(-c2cccnc2)nc1NCc1ccc(F)cc1,-4.6,.,0.1,.,.,.,.
OCC1(Cc2ccc(Cl)cc2)CCN(CCCc2ccccc2)CC1,-10.5,-0.1,77.6*,40.6*,69.1*,-4.6%,?
CCOC(=O)C1=C(CSc2nc(-c3ccncc3)ccc2C#N)OC(N)=C(C#N)C1c1ccc(OC)cc1 (centres undefined),0.1,17.7,-0.4,6.2,17.1,.,.
Cc1oc2ccc(O)c(CN3CCOCC3)c2c1C(=O)Nc1ccc(C(C)C)cc1,-3.6,.,-0.7,.,.,.,.
Cc1ccc(-c2nnc(N(C)C(=O)c3cccnc3)s2)cn1,5.7,22.9,-1.3,-1.3,16.1,.,.
CCOC(=O)C1CCN(CC(=O)N2CCc3ccccc32)CC1,.,-17.2,.,-1.4,.,.,.
Cc1ccc2oc(=O)c3cc(C(=O)N4CCN(c5ccccc5)CC4)sc3c2c1,1.2,.,-1.1,.,.,.,.
Cc1ccc(/C=N/c2sc3c(c2C#N)CCCCC3)o1,.,-3.3,.,14.0,.,?,28.7%
CC(=O)Nc1cccc(C(=O)OCc2csc(CC(=O)Nc3ccccc3C)n2)c1,-2.8,0.1,0.1,-1.0,3.1,1.5%,1.7%
N#CC[C@H](Cc1ccccc1)N1CCN(CCc2ccccc2)CCC1=O,-16.8,-19.8,49.6*,-2.0,33.6*,14.6%,0.5%
COc1ccc(CN2CCN(c3ncccn3)CC2)c(OC)c1,-5.3,16.4,56.1*,45.0*,69.1*,?,?
Cc1cc(NC(=O)COc2coc(CN3CCN(c4ccccc4)CC3)cc2=O)no1,.,-0.3,.,14.6,.,3.2%,25.2%
Cc1ccccc1NC(=O)COc1coc(CN2CCN(Cc3ccccc3)CC2)cc1=O,-33.5,-13.3,73.6*,0.8,-3.8,-31.7%,-3.1%
CCN1CCc2c(sc(NC(=S)NC(=O)c3ccco3)c2C(N)=O)C1,-5.0,-18.7,30.0*,-9.7,-20.8,7.6%,-5.3%
COc1ccccc1N1CCN(Cc2cc3c(cc2O)OCO3)CC1,-30.5,-18.1,75.1*,0.1,98.4*,-7.8%,8.6%
SMILES,D2 PAM-1,D2 PAM-2,D2 ag-1,D2 ag-2,D2 antagonist,D3 arrestin ag,D2 ag-3
Cc1csc(NC(=O)c2cnc3ccccc3n2)n1,18.8,-2.0,25.4,-1.9,-16.7,-15.6%,0.7%
Cn1cnc(C(=O)N2CCN(c3ccccc3)CC2)c1C(=O)N1CCN(c2ccccc2)CC1,5.5,-5.4,0.5,-1.9,-2.6,-0.4%,-2.2%
COc1ccc(N2CCN(C(CNS(=O)(=O)c3ccc(OC)c(C)c3)c3ccco3)CC2)cc1 (centres undefined),-6.0,.,0.7,.,.,.,.
N#Cc1c(/N=C/c2ccc(-c3ccc(C(=O)O)c(Cl)c3)o2)sc2c1CCCC2,-11.8,14.5,45.3*,?,-3.5,39.8µM*,?
OC(COCc1ccccc1)CN1CCN(c2ccccc2F)CC1 (centres undefined),-22.3,-29.5,64.4*,6.2,111.1*,?,?
O=C(CCSc1ccc(F)cc1)NNC(=O)c1ccccc1Cl,0.2,-3.5,0.4,5.4,-18.8,-3.7%,0.9%
CCOc1ccc(/C=N/NC(=O)C(OC)c2ccccc2)cc1 (centres undefined),5.1,4.5,0.3,1.0,0.3,.,.
CC(C)SCCCCOc1ccc2ccccc2c1,-9.6,-4.5,1.6,-1.3,-22.7,-22.9%,1.2%
CCCN(CC(=O)Nc1ccccc1OC)C(=O)CSC(=S)N1CCCC1,0.9,-3.5,2.1,-4.8,-0.1,1.7%,-3.5%
S=C(Nc1ccccc1Cl)NC1CCC(NC(=S)Nc2ccccc2Cl)CC1 (centres undefined),4.7,-22.7,.,2.1,.,.,.
CCN(CC(=O)Nc1ccc(OC)cc1)C(=O)Cc1ccc(OC)c(S(=O)(=O)N2CCOCC2)c1,-8.4,-6.5,-0.8,-0.8,15.3,-7.2%,-0.6%
CCC(C(=O)OCC(=O)Nc1c(C)nn(-c2ccccc2)c1C)c1ccccc1 (centres undefined),3.3,3.5,-0.2,-0.4,18.4,.,.
O=C(COc1coc(CN2CCN(c3ccccc3F)CC2)cc1=O)NC1CCCCC1,-8.0,2.5,0.8,14.6,19.2,12.0%,16.0%
O=c1c2oc3ccccc3c2n(Cc2ccc(Cl)cc2)c(=O)n1Cc1ccccc1,-0.4,.,5.3,.,.,.,.
Cc1ccc(N2CC(NC(=O)/C=C\c3ccc4c(c3)OCO4)CC2=O)cc1C (centres undefined),-8.9,.,1.0,.,.,.,.
O=C(NCCSc1c[nH]c2ccccc12)c1ccccc1Cl,0.4,.,-0.1,.,.,.,.
CC(=O)NC(c1ccc(F)c(F)c1)c1nc(-c2cnc3ccccc3c2)cs1 (centres undefined),.,-13.1,.,?,.,.,.
O=C(O)c1ccc(S(=O)(=O)c2ccc3c(c2)C(=O)N(c2ccc(O)cc2)C3=O)cc1,-26.1,-1.7,61.1*,4.2,-2.7,11.5%,8.5%
CCCCOc1ccc(C(=O)N2CCN(c3ccc(N4CCOCC4)nn3)CC2)cc1,-3.0,0.4,-1.3,1.8,1.3,.,.
COC(=O)C1CCN(CCCOc2ccc(CN3CCN(c4ccc([N+](=O)[O-])cc4)CC3)cc2)CC1,-15.1,29.9,69.3*,45.4*,84.1*,?,?
